ClpP mod = qHTS Assay for Activators of ClpP; Potency, µM (highest dose often 57.5 µM), without a hit: top-dose activity change, negative = active; purified B. subtilis ClpP, FRET peptide cleavage, 20 min; hit rate 1.9% among 340,000; AID 651965, 2013; ATP-dependent Clp protease proteolytic subunit (Bacillus subtilis (strain 168)), P80244; active means well fitted falling curve with a large enough effect; further: potency means the concentration at half of the fitted maximal effect; the source files actives as falling curves though it sought activators and does not explain the sign; nearly all actives have a fitted effect of over 65% in size
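Buffer: 100 mM Tris/HCl pH8, 100 mM KCl, 0.05% low protease BSA, 2.5% glycerol, 0.01% Tween-20. ClpP 10 microg/mL final; 20 min RT; delta FRET normalized to ADEP and DMSO controls.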
mIDH1 inhibitor = blocks human mutant IDH1 R132H enzyme; O75874; IDH1-R132H enzyme, NADPH consumption, diaphorase/resazurin fluorescence; Potency, µM (highest dose often 76.6 µM), for inactives: top-dose activity change, negative = inhibition, actives largely listed as inhibitors; hit rate 0.093% among 390,000; AID 602179; further: potency means the concentration at half of the fitted maximal effect; on the % scale 0 is the no-effect control and ±100 the full control effect; nearly all actives have a fitted effect of over 65% in size
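IDH1-R132H (0.5 ug/mL dispensed) in pH 7.5 Tris buffer was preincubated 30 min with compound, then given a substrate mix of 0.016 mM NADPH and 2 mM alpha-KG for 80 min at room temperature; remaining NADPH was read by diaphorase/resazurin fluorescence.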
Mito fusion act = inhibitors of mitochondrial division or activators of mitochondrial fusion; S. cerevisiae fusion-defective mutant growth rescue, CellTiterGlo 48 h; Potency, µM (series often up to 46.1 µM), for inactives: top-dose growth rescue (activation), usual class: activators; hit rate 0.23% among 320,000; further: potency means the concentration at half of the fitted maximal effect; % of control where 0% means no effect; nearly all actives have a fitted effect of over 45% in size
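Luminescent cell viability in 1536-well qHTS format served as the measure of rescued growth in ts fusion-mutant S. cerevisiae cultured on non-fermentable YPEG for 48 hours at 37C.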
ASM inhibitor = inhibitors of human secretory acid sphingomyelinase. P17405. placental ASM, HMU-PC fluorogenic substrate, 60 min. Potency, µM (highest dose often 57.5 µM), inactives show at the top dose activity change, negative = inhibition, usual class: inhibitors. hit rate 0.006% among 340,000. AID 504937; further: potency means the concentration at half of the fitted maximal effect
Target sequence (P17405 47-631 limits assumed): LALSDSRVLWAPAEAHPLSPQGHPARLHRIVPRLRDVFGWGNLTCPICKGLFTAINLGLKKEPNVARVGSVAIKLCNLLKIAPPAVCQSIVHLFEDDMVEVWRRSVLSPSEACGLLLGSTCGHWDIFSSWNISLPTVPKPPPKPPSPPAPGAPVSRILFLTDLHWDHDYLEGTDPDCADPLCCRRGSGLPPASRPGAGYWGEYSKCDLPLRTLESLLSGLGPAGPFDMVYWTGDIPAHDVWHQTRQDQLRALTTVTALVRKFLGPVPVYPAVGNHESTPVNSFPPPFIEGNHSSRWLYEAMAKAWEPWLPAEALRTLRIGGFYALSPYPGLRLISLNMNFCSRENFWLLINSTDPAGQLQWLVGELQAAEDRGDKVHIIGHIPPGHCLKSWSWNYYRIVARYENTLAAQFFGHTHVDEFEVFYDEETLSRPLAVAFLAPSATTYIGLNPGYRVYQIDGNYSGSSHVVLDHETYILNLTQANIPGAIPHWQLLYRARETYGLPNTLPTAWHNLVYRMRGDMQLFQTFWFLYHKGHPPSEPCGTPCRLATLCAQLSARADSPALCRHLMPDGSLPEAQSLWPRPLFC
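Human placenta-derived ASM preincubated with compound 10 min at room temperature, then reacted with 9 uM (final) fluorogenic HMU-PC substrate for 60 min at 37 C. Stop solution raises pH to 10; fluorescence read at Ex 386/Em 447 nm.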
RGS4 inh = inhibitors of human regulator of G protein signaling 4. P49798. Transcreener GDP fluorescence polarization, RGS4-accelerated GTP hydrolysis. Potency, µM (highest dose often 114 µM), inactives show at the top dose activity change, negative = inhibition, actives largely listed as inhibitors. hit rate 0.039% among 390,000. AID 504845; further: potency means the concentration at half of the fitted maximal effect; on the % scale 0 is the no-effect control and ±100 the full control effect; nearly all actives have a fitted effect of over 75% in size
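MLSMR compounds (23 nl, pin-transferred) preincubated 10 min at room temperature with a 500nM (2x) first reagent, then RGS4 at 900nM (2x) plus Transcreener GDP mix added; fluorescence polarization (620/688 nm) read before and after 90 min at 30 °C.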
LDHA block = LDHA (human) enzyme inhibition | P00338 | purified LDHA, NADH/diaphorase-resazurin fluorescence; active compounds read low | activity change, % (values are at about 110 or 230 µM) | hit rate 0.15% among 480,000; in the data active means activity change below about -30%;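 further: plate controls were DMSO wells for no effect and wells without enzyme for full effect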
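LDH5 2 nM; NADH 0.06 mM, pyruvate 0.2 mM; 200 mM Tris pH 7.4, EDTA, Tween-20; 5 min RT. Detection: diaphorase 0.133 mg/mL + resazurin 37 µM, fluorescence ex540/em590 at 0 and 20 min; normalized to enzyme-free and DMSO wells.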
Starred values were filed as active, the others as inactive; i = inactive; u = inconclusive; x = no result shown; ! = not active in a repeat; [ ] = dose if it differs, or a comment. Many of the other results were omitted from the sample, so hits are more common in it than they were. Unless noted, the call rests on the fitted dose curve; in most records, active means well fitted curve in the direction sought with a large enough effect; inconclusive means small, poorly fitted or top-dose-only effect, or another doubt; inactive means no such curve, though single readings can be large; an effect the other way counts as inactive or inconclusive.

SMILES	ClpP mod	mIDH1 inhibitor	Mito fusion act	ASM inhibitor	RGS4 inh	LDHA block
O=C(COc1ccc(Br)cc1)NCc1ccc(-c2nn3cnnc3s2)cc1	x	x	x	x	x	0
Nc1c(C(=O)NCCN2CCOCC2)c2nc3ccccc3nc2n1CCc1ccccc1	u	7%	-20%	i	17%	3
CCOC(=O)CSc1nnc(CCCCCN2C(=O)c3cccc4cccc(c34)C2=O)o1	3%	5%	9%	-4%	3%	-6
O=C(OCc1ccccc1)N1CCC2CC1c1cc(N3CCCCC3)ccc12 (stereo not given)	-10%	2%	x	-9%	21%	-4
N#Cc1nc(-c2ccco2)oc1N1CCN(C(c2ccccc2)c2ccccc2)CC1	6.3µM*	-1%	22%	-3%	4%	-15
CCCNc1nc(-c2ccccc2)c(C(=O)OCC)cc1C#N	28µM*	13%	u	54%	22%	-5
CC[C@]12c3[nH]c4cc(-c5ccco5)ccc4c3CCN1C(=O)[C@@H](CC(=O)NC/C=C(\C)CCC=C(C)C)C[C@@H]2C(=O)N1CCN(C(=O)c2ccco2)CC1	-15%	-25%	x	6%	-52%	-1
Fc1ccc(F)c(Nc2c3c(nc4ccc(Cl)cc24)CCC3)c1	u	u	x	x	35%	-6
Cc1ccc(-c2cc(C(=O)N3CCCCCC3)c3ccccc3n2)s1	x	x	x	x	x	0
C#CCSc1nc(-c2cccs2)ccc1C#N	32µM*	1%	7%	12%	10%	-10
Nc1nc(-c2cccnc2)nn1S(=O)(=O)c1ccccc1	35µM*	2%	x	6%	29%[11.4 µM]	-7
CCN(CC)C(=S)SCC(=O)c1ccc(OC)cc1	x	x	x	x	x	-15
CCCOc1ccc(-c2nnc(-c3cccs3)o2)cc1	10µM*	4%	-1%	-1%	3%	-5
CC(C)NC(=O)CN(C)CC(O)COc1ccccc1F (stereo not given)	x	x	x	x	x	-15
NS(=O)(=O)c1ccc(CCNC(=O)C2CCN(S(=O)(=O)c3ccccc3)CC2)cc1	28µM*	-5%	4%	0%	14%	-10
CCOc1cc2[nH]c(=O)n(Cc3ccccc3)c(=O)c2cc1OCC	13µM*	-1%	-2%	2%	25%	0
CCOc1ccc(CNC(=O)c2cnc3sc(N4CCCCCC4)nn3c2=O)cc1OC	-23%	12%	x	x	2%	-3
COc1ccccc1NC(=O)C(C)N(C)CC(=O)Nc1cccc2ccccc12 (stereo not given)	-29%	3%	x	0%	-12%	3
COc1ccccc1N1CCN(Cc2cc(=O)c(OCC(=O)Nc3ccccc3)co2)CC1	25µM*	-5%	11%	x	22%	-3
O=C1CC(c2cc3c(cc2Br)OCO3)C2=C(CCCC2=O)N1 (stereo not given)	25µM*	0%	1%	3%	19%	-4
O=C(CCS(=O)(=O)c1nc(-c2cccs2)cc(C(F)(F)F)n1)Nc1ccc(F)c(Cl)c1	22µM*	-8%	x	x	4%	-6
N#Cc1ccccc1S(=O)(=O)N1CCN(C(=O)CN2CCCSc3ccccc32)CC1	0%	-2%	6%	0%	-10%	-2
Cc1nnc2sc(SCC(=O)Nc3ccc(Br)cc3)nn2c1=O	25µM*	-7%	3%	6%	-34%	-5
COc1cc(/C=C(\C#N)C(=O)c2ccc(O)c(O)c2)cc(I)c1O	-3%	4%	23µM*!	-20%	u	-44*
COc1cccc(/C=C/c2nc3c(ccc4ccccc43)s2)c1OC	x	x	x	x	x	-10
CCn1c(SCC(=O)NC2CCCCC2)nc2ccccc2c1=O	-1%	7%	0%	10%	-29%	-14
CCc1ccccc1NC(=O)Nc1cccn(Cc2ccccc2F)c1=O	4%	-7%	2%	-1%	-12%	-20
COc1ccc2oc(=O)cc(-c3cc4cccc(OC)c4o3)c2c1	-1%	18%	2%	-3%	0%	-33*!

Screening data as filed in PubChem BioAssay.
